Reference: PubChem BioAssay (NCATS)
For some assays here: Results with a measured potency or affinity are listed apart. Calls of active or inactive are those of the source.

Key:
[1] = qHTS profiling of the MIPE4 collection as inhibitors of Plasmodium falciparum (3D7) proliferation (AID 743344; call rule not given here;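 further: scaled between DMSO vehicle wells and 0.29 µM artemisinin as full inhibition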); settings: P. falciparum 3D7 in erythrocytes, SYBR Green DNA fluorescence, 72 h; at 28.5 µM unless noted
Outline: (§1)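 Erythrocytes infected with P. falciparum (0.3% parasitemia, 2.5% hematocrit) incubated with compounds 72 h at 37 C, 5% CO2. Lysis with saponin/Triton buffer containing SYBR Green I, overnight at room temperature in the dark; DNA fluorescence (485/535 nm) normalised to 0.29 uM artemisinin and DMSO.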

[2] = qHTS profiling of the MIPE4 collection as inhibitors of Plasmodium falciparum (DD2) proliferation (AID 743345; call rule not given here); settings: P. falciparum Dd2 in erythrocytes, SYBR Green DNA, 72 h; at 28.5 µM unless noted
Outline: as §1

[3] = qHTS profiling of the MIPE4 collection as inhibitors of Plasmodium falciparum (DD2) proliferation (Rep 2) (AID 743346; call rule not given here); settings: P. falciparum Dd2 in erythrocytes, SYBR Green DNA, 72 h; at 28.5 µM unless noted
Outline: as §1

[4] = qHTS profiling of the MIPE4 collection as inhibitors of Plasmodium falciparum (HB3) proliferation (AID 743347; call rule not given here;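 further: plate controls were DMSO vehicle wells for no effect and artemisinin wells for full effect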); settings: P. falciparum HB3 in erythrocytes, SYBR Green DNA, 72 h; at 28.5 µM unless noted
Outline: as §1

[5] = Ebola virus entry assay, blue channel fluorescence
[6] = Ebola virus entry assay, green fluorescence channel
[7] = Ebola virus entry assay, ratio channel readout
[8] = Ebola virus entry assay, blue channel fluorescence; remark: listed apart in the source

Question: For `CC(C)N(CCC(C(N)=O)(c1ccccc1)c1ccccn1)C(C)C` (configuration not stated), which parasite growth, % of DMSO control [1] is on record?
Answer: 105%

Question: And the parasite growth remaining, % of DMSO control (lower = more inhibition) [2]?
Answer: 100%

Question: And the parasite growth, % of control (lower = inhibition) [3]?
Answer: 42.5%

Question: What about the growth, % of control [4] of the same compound?
Answer: 95.7%

Question: What about the outcome [5] of the same compound?
Answer: inactive

Question: What about the outcome [6] of the same compound?
Answer: inactive

Question: What about the outcome [7] of the same compound?
Answer: inactive

Question: Which outcome [5] does the source give for `NC(=O)COCCN1CCN(C(c2ccccc2)c2ccc(Cl)cc2)CC1` (configuration not stated) here?
Answer: inactive

Question: What about the outcome [7] of the same compound?
Answer: inactive

Question: With `NC[C@H]1O[C@H](O[C@H]2[C@H](O)[C@@H](O[C@H]3O[C@H](CO)[C@@H](O)[C@H](N)[C@H]3O)[C@H](N)C[C@@H]2N)[C@H](O)[C@@H](O)[C@@H]1O` as the compound, how does the outcome [6] read?
Answer: inactive

Question: What does the source list for `CCC1=C(C)CN(C(=O)NCCc2ccc(S(=O)(=O)NC(=O)NC3CCC(C)CC3)cc2)C1=O` (configuration not stated)?
Answer: outcome [6]: inactive; outcome [7]: inactive

Question: For `CO[C@@]1(NC(=O)Cc2cccs2)C(=O)N2C(C(=O)O)=C(COC(N)=O)CS[C@@H]21`, which outcome [6] is on record?
Answer: inactive

Question: What about the outcome [7] of the same compound?
Answer: inactive

Question: What about the outcome [8] of the same compound?
Answer: inactive

Question: Which results are given for `CCOc1cc(CC(=O)N[C@@H](CC(C)C)c2ccccc2N2CCCCC2)ccc1C(=O)O`?
Answer: outcome [6]: inactive; outcome [7]: inactive

Question: For `O=P(O)(O)C(O)(Cn1ccnc1)P(=O)(O)O`, which parasite growth remaining, % of DMSO control (lower = more inhibition) [2] is on record?
Answer: 90.7% [at 9.64 µM]

Question: And the growth, % of control [4]?
Answer: 72.4% [at 9.64 µM]

Question: What about the outcome [5] of the same compound?
Answer: inactive

Question: And the outcome [6]?
Answer: inactive

Question: What about the outcome [7] of the same compound?
Answer: inactive

Question: Which parasite growth, % of DMSO control [1] does the source give for `CC(NC(C)(C)C)C(=O)c1cccc(Cl)c1` (configuration not stated) here?
Answer: 26.6%

Question: And the parasite growth remaining, % of DMSO control (lower = more inhibition) [2]?
Answer: 55.9%

Question: What about the parasite growth, % of control (lower = inhibition) [3] of the same compound?
Answer: 31%

Question: And the growth, % of control [4]?
Answer: 7.91%

Question: And the outcome [5]?
Answer: inactive

Question: And the outcome [6]?
Answer: inactive

Question: What about the outcome [7] of the same compound?
Answer: inactive

Question: What about the outcome [8] of the same compound?
Answer: inactive

Question: For `COc1cccc2c1C(=O)c1c(O)c3c(c(O)c1C2=O)C[C@@](O)(C(C)=O)C[C@H]3O[C@H]1C[C@H](N)[C@H](O)[C@H](C)O1`, which AC50 [5] is on record?
Answer: 6.31 µM (active)

Question: What about the AC50 [7] of the same compound?
Answer: 5.63 µM (active)

Question: With `CC(C)C[C@H](CN)CC(=O)O` as the compound, how does the parasite growth, % of control (lower = inhibition) [3] read?
Answer: 89%

Question: What about the outcome [5] of the same compound?
Answer: inactive

Question: What about the outcome [6] of the same compound?
Answer: inactive

Question: What about the outcome [7] of the same compound?
Answer: inactive

Question: Which outcome [5] does the source give for `CC(=O)S[C@@H]1CC2=CC(=O)CC[C@]2(C)[C@H]2CC[C@@]3(C)[C@@H](CC[C@@]34CCC(=O)O4)[C@H]12` here?
Answer: inactive

Question: And the outcome [7]?
Answer: inactive

Question: For `O=C1CN=C(c2ccccc2)c2cc([N+](=O)[O-])ccc2N1`, which outcome [6] is on record?
Answer: inactive

Question: And the outcome [7]?
Answer: inactive

Question: What about the outcome [8] of the same compound?
Answer: inactive

Question: Which parasite growth remaining, % of DMSO control (lower = more inhibition) [2] does the source give for `CC(C)[C@H](N)C(=O)OCCOCn1cnc2c(=O)[nH]c(N)nc21` here?
Answer: 94%

Question: And the parasite growth, % of control (lower = inhibition) [3]?
Answer: 136%

Question: And the growth, % of control [4]?
Answer: 102%

Question: And the outcome [5]?
Answer: inactive

Question: What about the outcome [6] of the same compound?
Answer: inactive

Question: And the outcome [7]?
Answer: inactive

Question: Which parasite growth remaining, % of DMSO control (lower = more inhibition) [2] does the source give for `CCC1(C)CC(=O)NC1=O` (configuration not stated) here?
Answer: 111%

Question: And the parasite growth, % of control (lower = inhibition) [3]?
Answer: 96.3%

Question: What about the outcome [5] of the same compound?
Answer: inactive

Question: What about the outcome [6] of the same compound?
Answer: inactive

Question: What about the outcome [7] of the same compound?
Answer: inactive

Question: And the outcome [8]?
Answer: inactive

Question: With `N[C@@H](Cc1cc(I)c(Oc2ccc(O)c(I)c2)c(I)c1)C(=O)O` as the compound, how does the outcome [5] read?
Answer: inactive

Question: And the outcome [7]?
Answer: inactive

Question: With `Nc1nc2[nH]cc(CCc3ccc(C(=O)N[C@@H](CCC(=O)O)C(=O)O)cc3)c2c(=O)[nH]1` as the compound, how does the outcome [6] read?
Answer: inactive

Question: What about the outcome [7] of the same compound?
Answer: inactive

Question: Which outcome [6] does the source give for `CCCC(C)(COC(N)=O)COC(N)=O` here?
Answer: inactive

Question: What about the outcome [7] of the same compound?
Answer: inactive

Question: With `C[C@](O)(CS(=O)(=O)c1ccc(F)cc1)C(=O)Nc1ccc(C#N)c(C(F)(F)F)c1` as the compound, how does the parasite growth, % of DMSO control [1] read?
Answer: 22%

Question: And the parasite growth remaining, % of DMSO control (lower = more inhibition) [2]?
Answer: 93.2%

Question: What about the parasite growth, % of control (lower = inhibition) [3] of the same compound?
Answer: 33.5%

Question: And the growth, % of control [4]?
Answer: 27.8%

Question: What about the outcome [5] of the same compound?
Answer: inactive

Question: And the outcome [6]?
Answer: inactive

Question: What about the outcome [7] of the same compound?
Answer: inactive

Question: What does the source list for `CC(=O)N1CCN(c2ccc(OC[C@H]3CO[C@](Cn4ccnc4)(c4ccc(Cl)cc4Cl)O3)cc2)CC1`?
Answer: parasite growth remaining, % of DMSO control (lower = more inhibition) [2]: 34.2%; parasite growth, % of control (lower = inhibition) [3]: 31%; outcome [5]: inactive; outcome [6]: inactive; outcome [7]: inactive

Question: What does the source list for `CCN(CC)C(=O)/C(C#N)=C/c1cc(O)c(O)c([N+](=O)[O-])c1`?
Answer: outcome [5]: inactive; outcome [6]: inactive; outcome [7]: inactive; outcome [8]: inactive

Question: Which results are given for `CC(C=CC1=C(C)CCCC1(C)C)=CC=CC(C)=CC(=O)O`?
Answer: outcome [5]: inactive; outcome [7]: inactive

Question: What does the source list for `COCCCOc1ccnc(CS(=O)c2nc3ccccc3[nH]2)c1C` (configuration not stated)?
Answer: parasite growth, % of DMSO control [1]: 78.8%; parasite growth remaining, % of DMSO control (lower = more inhibition) [2]: 74.1%; parasite growth, % of control (lower = inhibition) [3]: 63.9%; growth, % of control [4]: 83.7%; outcome [5]: inactive; outcome [6]: inactive; outcome [7]: inactive; outcome [8]: inactive

Question: What does the source list for `O=C(O)CCCc1ccc(N(CCCl)CCCl)cc1`?
Answer: parasite growth, % of DMSO control [1]: 70.9%; parasite growth remaining, % of DMSO control (lower = more inhibition) [2]: 82.7%; parasite growth, % of control (lower = inhibition) [3]: 81.2%; growth, % of control [4]: 54.2%; outcome [5]: inactive; outcome [6]: inactive; outcome [7]: inactive

Question: What does the source list for `Nc1ccn(C[C@@H](CO)OCP(=O)(O)O)c(=O)n1`?
Answer: parasite growth, % of DMSO control [1]: 94% [at 9.64 µM]; parasite growth remaining, % of DMSO control (lower = more inhibition) [2]: 103% [at 9.64 µM]; parasite growth, % of control (lower = inhibition) [3]: 97.9% [at 9.64 µM]; growth, % of control [4]: 81.6% [at 9.64 µM]; outcome [5]: inactive; outcome [6]: inactive; outcome [7]: inactive

Question: For `C[C@]12CCC(=O)C=C1CC[C@@H]1[C@H]3CC[C@](C)(O)[C@@]3(C)CC[C@@H]12`, which parasite growth, % of DMSO control [1] is on record?
Answer: 70.7% [at 57.5 µM]

Question: And the parasite growth remaining, % of DMSO control (lower = more inhibition) [2]?
Answer: 94.5% [at 57.5 µM]

Question: What about the parasite growth, % of control (lower = inhibition) [3] of the same compound?
Answer: 65.8% [at 57.5 µM]

Question: What about the growth, % of control [4] of the same compound?
Answer: 84.5% [at 57.5 µM]

Question: Which parasite growth, % of DMSO control [1] does the source give for `COc1cc(OC)c(OC)cc1C=O` here?
Answer: 98%

Question: What about the parasite growth remaining, % of DMSO control (lower = more inhibition) [2] of the same compound?
Answer: 89%

Question: And the parasite growth, % of control (lower = inhibition) [3]?
Answer: 110%

Question: And the growth, % of control [4]?
Answer: 102%
